G9a inh: G9a (human) methyltransferase inhibition. Potency, µM (highest dose often 102 µM), for the others: at the top dose activity, negative = inhibition, hits mostly inhibitors. AID 504332. 350,000 tested, 8.8% active. G9a H3K9 monomethylation, AlphaScreen, 2 h; note: % is set by controls: 0 for no effect and ±100 for the full control effect; nearly all actives have a fitted effect of over 75% in size
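Enzyme 20 nM + cpd, 15 min RT; add b-H3K9 pep 500 nM / SAM 20 uM; 2 h RT; anti-H3K9me1 Ab 0.5 ug/mL + SA donor / anti-rabbit acceptor beads 20 ug/mL each, 10 min; AlphaScreen read.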
Sfp PPTase inh: Sfp phosphopantetheinyl transferase inhibition. Q9F4F7. Biochemical Sfp PPTase activity, qHTS. Potency, µM, for the others: largest response in the series, negative = inhibition, most hits filed as inhibitors. 310,000 tested, 3.5% active. AID 1490;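 note: the enzyme is Sfp with the accession as filed and its product quenches rhodamine fluorescence; 0% = enzyme reaction without inhibitor and -100% = no enzyme wells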
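Fluorescence-quenching assay: 15 nM Sfp-PPTase preincubated 15 min at room temperature with compound, then 5 uM rhodamine-CoA and 12.5 uM BHQ-2-labelled YbbR peptide added. Fluorescence (ex 525/em 598 nm) read at start and after 30 min; difference gives rate.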
VDR inhibitor: blocks the human vitamin D receptor. AID 504847. 400,000 tested, 0.93% active. VDR-SRC2-3 peptide fluorescence polarization, 2 h. P11473. Potency, µM, without a hit: max response, negative = inhibition, hits mostly inhibitors; note: % is set by controls: 0 for no effect and ±100 for the full control effect
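VDR–SRC2-3 interaction, FP format. Cmpds 23 nl via pintool, brief spin, 2 h ambient incubation.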
GRP78 ERSR act: induces the endoplasmic reticulum stress response in human glioma cells; 420,000 tested, 0.02% active; AID 602332; U87-MG GRP78 promoter luciferase reporter, 16 h; Potency, µM, for inactives: at the highest dose activation, usual class: activators; note: series mostly up to about 76 µM; % of control where 0% means no effect; nearly all actives have a fitted effect of over 35% in size
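Stably transfected U87-MG human glioma cells carrying a GRP78-based luminescent sensor were seeded at 1000 cells/well, pin-dosed with compounds and incubated 16 h. Luciferase reagent was then added, and end-point luminescence was read after 10 min at room temperature.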
12-LOX inh: blocks human arachidonate 12S-lipoxygenase; purified 12hLO, xylenol orange hydroperoxide absorbance; Potency, µM (top dose mostly 108 µM), without a hit: at the highest dose activity change, negative = inhibition, usual class: inhibitors; 580,000 tested, 1.1% active; AID 1671190; note: % is set by controls: 0 for no effect and ±100 for the full control effect
Target sequence (P18054 whole entry, looked up): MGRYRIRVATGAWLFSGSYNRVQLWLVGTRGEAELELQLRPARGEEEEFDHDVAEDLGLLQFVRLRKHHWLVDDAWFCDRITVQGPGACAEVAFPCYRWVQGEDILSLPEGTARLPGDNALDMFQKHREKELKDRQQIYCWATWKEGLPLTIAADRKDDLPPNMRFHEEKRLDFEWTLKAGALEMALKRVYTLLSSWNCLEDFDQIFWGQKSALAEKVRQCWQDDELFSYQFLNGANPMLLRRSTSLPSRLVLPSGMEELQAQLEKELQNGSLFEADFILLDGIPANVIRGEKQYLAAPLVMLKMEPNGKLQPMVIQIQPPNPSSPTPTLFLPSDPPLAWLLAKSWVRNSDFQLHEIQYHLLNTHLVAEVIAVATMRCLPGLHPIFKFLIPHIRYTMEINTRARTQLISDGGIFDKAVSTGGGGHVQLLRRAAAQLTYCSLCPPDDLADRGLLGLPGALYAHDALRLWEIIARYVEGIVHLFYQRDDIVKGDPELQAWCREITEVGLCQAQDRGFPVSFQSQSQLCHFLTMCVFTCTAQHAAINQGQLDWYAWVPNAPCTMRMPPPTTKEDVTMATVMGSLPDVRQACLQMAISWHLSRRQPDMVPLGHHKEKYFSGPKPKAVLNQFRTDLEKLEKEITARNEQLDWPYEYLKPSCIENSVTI
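Hydroperoxide product was detected by ferrous iron/xylenol orange as the 573 to 405 nm absorbance ratio. Arachidonic acid at 40 uM (final) was turned over for 30 min at room temperature by 150 nM human 12hLO, pH 7.0 Hepes buffer, after 15 min compound preincubation.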
Active calls of the source: *; ? = inconclusive; nt = no result shown; ! = a repeat was not active; [ ] = another dose, or the depositor's remark. This is one part of a sample in which hits are shown more often than they occur. Calls come from the whole dose curve; as a rule, active = well fitted curve in the direction sought with a large enough effect; inconclusive = small, poorly fitted or top-dose-only effect, or another doubt; inactive = no such curve, though single readings can be large; an effect the other way counts as inactive or inconclusive. Potency is the fitted concentration of half-maximal effect.

SMILES	G9a inh	Sfp PPTase inh	VDR inhibitor	GRP78 ERSR act	12-LOX inh
COc1ccc(CC(=O)OCC(=O)Nc2ccccc2OC(F)F)cc1	nt	nt	nt	nt	2%
CCOC(=O)CCCSc1ccc2c(c1)OCCO2	nt	nt	nt	nt	51%
COc1ccccc1NC(=O)CCc1c[nH]c2ccccc12	nt	nt	nt	nt	7%
COc1cccc(NS(=O)(=O)c2cc3c(cc2C)NC(=O)CO3)c1	12%	15%	9%	-2%	14%
O=[N+]([O-])c1ccc(/C([O-])=C(/C(=S)Nc2ccccc2F)[n+]2ccccc2)cc1	50µM*	-16%	-13%	3%	-24%
O=C(COC(=O)c1cccs1)c1ccc(OC(=O)c2ccco2)cc1	nt	nt	nt	nt	3%
O=C(CCc1c[nH]c2ccccc12)NCCC12CC3CC(CC(C3)C1)C2	nt	nt	nt	nt	-54%
O=S(=O)(Nc1ccc(O)c2ccccc12)c1ccc(Br)cc1	40µM*	-18%	nt	nt	nt
CN(C)CCCOc1ccc(C(C)(C)c2ccccc2)cc1	?	-28%	-10%	-6%	?
CCc1ccc(-c2cc(N)n(-c3ccccc3)n2)cc1	45µM*	4%	-1%	5%	1%
COc1ccc2cc(CNc3ccc(OC)c(OC)c3)c(=O)n(CC(=O)Nc3ccc(C)cc3)c2c1	2.8µM*	nt	6%	-3%	0%
CCCCCCCCCCCC(=O)N(CCO)CCO	-4%[12.7 µM]	-4%	-11%	-1%	nt
CCn1nc(C(=O)OCC(=O)Nc2ncc(Cl)c(C)c2Cl)c2ccccc2c1=O	50µM*	2%	-17%	-6%	?
Cc1ccc(Nc2nc(-c3ccncc3)cs2)cc1	?	2%	6%	1%	-15%
Cn1c(C2CCCN2C(=O)OC(C)(C)C)n[nH]c1=S (stereo not drawn)	22µM*	?	-12%	-2%	-10%
COCC[N+]1(C)CCCCC1	4.5µM*	5%	-12%	-2%	?
C=CCN(Cc1nc(-c2ccc(OC)c(OC)c2)oc1C)C1CCS(=O)(=O)C1 (stereo not drawn)	13µM*	?	-1%	-2%	3%
COc1ccc(CNC(=O)c2scnc2C)cc1	nt	nt	nt	nt	0%
CCN1C(=NCC(C)C)N[C@@H](c2cccc(F)c2)C(C(=O)OC)=C1C	40µM*!	1%	-2%	-6%	?
Cn1cccc1Cc1nnc(SCC(=O)Nc2ccc3c(c2)OCCO3)n1-c1ccc(F)cc1	45µM*	-6%	-30%	1%	475%
Cc1cc2cc(CNC(=S)Nc3ccc(OC(F)(F)F)cc3)ccc2[nH]1	-2%	25%	-3%	-3%	32µM*
N/C(COc1ccc2ccccc2c1)=N\O	nt	nt	nt	nt	2%
COCCn1nnnc1C(c1ccccn1)N1CCN(c2cccc(C)c2C)CC1 (stereo not drawn)	?	4%	15%	-5%	0%
O=C1c2ccccc2C(c2c[nH]c3ccccc23)N1CCc1ccccc1 (stereo not drawn)	nt	nt	nt	nt	3%
CCc1ccc2[nH]c(=O)c(CN(Cc3ccco3)C(=S)NCC3CCCO3)cc2c1 (stereo not drawn)	nt	-4%	-3%	-3%	?
SMILES	G9a inh	Sfp PPTase inh	VDR inhibitor	GRP78 ERSR act	12-LOX inh
COc1ccc2[nH]c(C(=O)O)c(NS(=O)(=O)c3ccc(F)cc3)c2c1	?	10%	-26%	5%	19%
CC(NC(=O)CSc1nc2sc3c(c2c(=O)n1-c1ccccc1)CCCC3)c1ccccc1 (stereo not drawn)	15%[59 µM]	12%	-6%	-3%	-8%
CCOC(=O)c1c(NC(=O)Cc2ccccc2)sc2c1CCN(C)C2	?	1%	3%	-5%	-16%
COc1ccc(-c2ccc([C@H]3[C@H]4C=CC[C@@H](C)[C@@H]4C(=O)N3Cc3ccccc3)c(F)c2)cc1OC	?	22µM*	-16%	-5%	-1%
CC(C)(C)c1cnnn1-c1ccc(C(=O)CCl)cc1	?	-14%	79µM*	-5%	?
Cc1ccc(NC(=O)/C=C\C(=O)N(c2ccc(C(C)C)cc2)C(C(=O)NCc2ccco2)c2ccc(Cl)cc2)cc1 (stereo not drawn)	?	nt	9%	-1%	?
Cc1cc(Br)ccc1NC(=S)Nc1cccc([N+](=O)[O-])c1	45µM*	?	-9%	0%	?
COc1ccc2c(COC(=O)c3ccccc3F)cc(=O)oc2c1	nt	nt	nt	nt	-10%
Cc1nn(-c2ccccc2)c(C)c1/C=N\N1CCN(c2ccc(Cl)cc2)CC1	?	25µM*	10%	-7%	0%
CC(OC(=O)CC1CCCCC1)C(=O)Nc1ccc(S(N)(=O)=O)cc1 (stereo not drawn)	-1%[59 µM]	nt	7%	-5%	-1%
OC(CNCC(c1ccco1)N1CCCCC1)c1ccccc1 (stereo not drawn)	2.2µM*	?	13%	-2%	?
O=C(Nc1nc(-c2ccco2)c(-c2ccco2)s1)C1CCC1	?	28µM*	?	3%	11µM*
Cc1ccc(C)c(Cn2nc(-c3ccc(C)c(S(=O)(=O)N4CCCC4)c3)ccc2=O)c1	nt	nt	nt	nt	7%
Cc1cc(C)cc(OCC(=O)N/N=C/c2ccco2)c1	-8%	14%	2%	-7%	0%
CCOc1ccc(C(=O)Nc2ccc3sc(NC(=O)C(C)C)nc3c2)cc1	nt	nt	nt	nt	-18%
COc1ccccc1-n1c(SCC(=O)NCC2CCCO2)nc2c([nH]c3ccccc32)c1=O (stereo not drawn)	2%	24%	-11%	8%	35µM*
CCOC(=O)NC(C)c1ccc(OC)cc1 (stereo not drawn)	nt	nt	nt	nt	32%
Cc1ccc(C2CC(C(F)(F)F)n3ncc(C(N)=O)c3N2)cc1 (stereo not drawn)	-1%	0%	12%	-4%	0%
COc1ccccc1NC(=O)N(C)CCc1noc(C(=O)NCc2ccccc2)n1	nt	nt	nt	nt	20%
CC(C)c1ccc2c(c1)C(c1cccs1)=NNC(c1ccncc1)=N2	28µM*	-1%	11%	0%	3%
CCCCCCCCCCCCCCCCn1cc[n+](CC(C)=O)c1	-8%[59 µM]	35µM*	-5%	-10%	nt
N#CC(Sc1ccccn1)c1ccc(Cl)cc1 (stereo not drawn)	7.9µM*	28µM*	?	2%	-19%
COC(=O)C(C)NC(=O)c1ccc(COC(C)=O)cc1 (stereo not drawn)	nt	nt	nt	nt	40%
CSC1=NSC2=NC(=O)/C(=C/c3coc4ccc(O)cc4c3=O)C(=N)N12	?	-25%	?	6%	18µM*
O=C1N=C(N2CCOCC2)S/C1=C1\C(=O)N(Cc2ccccc2)c2ccccc21	15%[59 µM]	-8%	-5%	2%	?
Cc1ccccc1-c1n[nH]c(=S)o1	13µM*	-17%	-5%	-2%	?

Screens (PubChem BioAssay)
